# Source: PubChem (National Center for Advancing Translational Sciences (NCATS))
# MCF10A rereplic = inducers of DNA re-replication in MCF 10A breast cells; MCF 10A DNA re-replication, Hoechst nuclear intensity, 48 h; Potency, µM (doses to about 46.1 µM), inactives show top-dose activity, positive = re-replication, hits mostly activators; 350,000 compounds, 2.9% hits; AID 624296; also: % of control where 0% means no effect; nearly all actives have a fitted effect of over 50% in size
# SW480 rerep = inducers of DNA re-replication in SW480 colon cancer cells; SW480 DNA re-replication, Hoechst DNA content imaging, 48 h; Potency, µM (series often up to 46.1 µM), inactives show at the top dose re-replication activation, hits mostly activators; 340,000 compounds, 1.8% hits; AID 624297; also: % of control where 0% means no effect; nearly all actives have a fitted effect of over 55% in size
#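 First, 250 cells per well were seeded. Next, compound or vehicle (23 nL) was pinned in, plates sat 48 hr at 37 C. Finally Hoechst was added for 40 min before fluorescence scanning.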
# RORgamma inh = inhibitors of mouse ROR gamma transcriptional activity; P51450; Drosophila S2 Gal4-RORgamma UAS-luciferase reporter, 20 h; Potency, µM (highest dose often 53.6 µM), for inactives: at the highest dose activity change, negative = inhibition, hits mostly inhibitors; 310,000 compounds, 5.4% hits; also: % is scaled to controls: 0 for no effect and ±100 for the full control effect; nearly all actives have a fitted effect of over 60% in size
# Target sequence (P51450 whole entry, looked up, the tested form may be a part): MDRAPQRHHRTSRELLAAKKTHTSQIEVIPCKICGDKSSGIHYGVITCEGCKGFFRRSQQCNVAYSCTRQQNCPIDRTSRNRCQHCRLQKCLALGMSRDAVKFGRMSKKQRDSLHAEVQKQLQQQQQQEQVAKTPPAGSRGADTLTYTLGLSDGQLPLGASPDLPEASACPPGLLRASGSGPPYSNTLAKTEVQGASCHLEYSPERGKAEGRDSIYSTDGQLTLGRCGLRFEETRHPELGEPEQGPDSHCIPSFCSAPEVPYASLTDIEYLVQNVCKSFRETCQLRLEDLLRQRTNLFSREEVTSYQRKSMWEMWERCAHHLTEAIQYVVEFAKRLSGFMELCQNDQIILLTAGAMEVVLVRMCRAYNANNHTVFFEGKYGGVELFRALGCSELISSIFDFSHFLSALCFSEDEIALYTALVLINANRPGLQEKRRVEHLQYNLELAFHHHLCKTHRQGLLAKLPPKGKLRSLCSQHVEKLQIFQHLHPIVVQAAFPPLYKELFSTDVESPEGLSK
#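 Using a luciferase readout, inhibitors were identified by reduced reporter activity in Drosophila cells coexpressing a copper-inducible Gal4–ROR gamma fusion and UAS-driven Photinus luciferase, incubated 20 hr after 700 uM copper sulfate.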
# Gal4-VP16 FLuc = counter-screen for ROR gamma inhibitors: Gal4-VP16 reporter; 310,000 compounds, 3.5% hits; AID 2546; Potency, µM (doses to about 53.6 µM), for inactives: at the highest dose activity, negative = inhibition, hits mostly inhibitors; Drosophila S2 Gal4-VP16 UAS-luciferase, luminescence, 20 h;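 also: Gal4-VP16 expression switched on by copper sulfate through the metallothionein promoter; % is scaled to controls: 0 for no effect and ±100 for the full control effect; nearly all actives have a fitted effect of over 50% in size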
# ELG1 repair inh = ELG1-dependent DNA repair inhibition. AID 504467. 330,000 compounds, 2.3% hits. HEK293T ELG1-luciferase reporter, luminescence, 16 h; DNA damage induced by 5-fluorouridine. Potency, µM (highest dose often 46.1 µM), inactives show at the highest dose activity change, negative = inhibition, usual class: inhibitors; also: % is scaled to controls: 0 for no effect and ±100 for the full control effect; nearly all actives have a fitted effect of over 55% in size
#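 Luminescence from the luciferase reporter, measured 30 min after ONE-Glo reagent at room temperature, was the read-out. Beforehand, 2,000 cells per well were exposed for 16 hr at 37 °C to 5-fluorouridine together with compound or vehicle.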
# * hit, by the source's call; ? = inconclusive; nt = not tested or not shown; [ ] = remark or other dose. A selection: hits, their analogues and other compounds. The true share with any hit is near 10%. Calls follow the shape of the dose curve; as a rule, active = well fitted curve in the direction sought with a large enough effect; inconclusive = small, poorly fitted or top-dose-only effect, or another doubt; inactive = no such curve, though single readings can be large; an effect the other way counts as inactive or inconclusive. Potency is read from the fitted curve at half-maximal effect.
SMILES,MCF10A rereplic,SW480 rerep,RORgamma inh,Gal4-VP16 FLuc,ELG1 repair inh
CC1CCCCN1CCNC(=O)c1cc2c(-c3ccccc3F)nn(C)c2s1 (centres undefined),?,3%,-16%,4%,3%
COc1ccccc1C1CC(c2ccccc2)=NN1C(=O)c1ccccc1 (centres undefined),9%,?,-7%,-4%,-8%
CCOc1ccc(C2=Nc3ccccc3C(c3ccc(N4CCOCC4)cc3)=NN2)cc1,16µM*,21µM*,26%,-4%,?
O=C(O)c1ccc(N/N=C/c2cc(Br)cs2)cc1,-21%,-2%,6.3µM*,1µM*,?
CCCSc1cc(NCCOC(=O)CCC)c([N+](=O)[O-])c2nonc12,?,8%,?,?,6%
NC(=O)/C(=C/c1cccnc1)NC(=O)c1ccccc1,-13%,78%,15%,-1%,5%
Cc1ccc(C)c(-n2cc[nH]c2=S)c1,-4%,-1%,11µM*,?,?
C[C@H](NC(=O)c1nc[nH]c1C(=O)NCc1ccc(CNC(=O)OC(C)(C)C)cc1)C(=O)OCc1ccccc1,?,-16%,nt,nt,-9%
O=S1(=O)CCC(NC(=S)Nc2ccc3ccccc3c2)C1 (centres undefined),-1%,-10%,7%,?,?
Cc1nnc(NC(=O)C2CCCO2)s1 (centres undefined),-1%,-1%,2%,2%,?
C=CCN1C(=O)C(=O)N(CC(=O)NCC(=O)Nc2ccc(F)c(F)c2F)C1=O,2%,-14%,nt,nt,0%
C[C@H]1C[C@@H]2[C@H]3CCC4=CC(=O)C=C[C@@]4(C)[C@@]3(Cl)[C@@H](O)C[C@]2(C)[C@]1(OC(=O)c1ccco1)C(=O)CCl,3%[20.6 µM],-1%[20.6 µM],?,-22%[17 µM],nt
Cc1ccc(NC(=O)C2COc3ccccc3O2)c(C)c1 (centres undefined),7%,-9%,8%,6%,?
O=C(NCC(=O)N1CC=C(c2ccccc2)CC1)c1ccccc1Br,8.2µM*,-26%,6%,10%,-24%
C/C(=N\NC(N)=S)c1cc(-c2ccccc2)c(-c2ccccc2)s1,?,?,0.45µM*,1.4µM*,-15%
Cc1cc(C)cc(NS(=O)(=O)c2c(C)[nH]c(=O)[nH]c2=O)c1,9%,-11%,1%,1%,-1%
CCCCOc1cccc(C(=O)NC(=S)Nc2ccc(Cl)c(C(=O)O)c2)c1,-9%,-75%,18%,-23%,-1%
O=C(NC(=S)Nc1cccc(NC(=S)NC(=O)c2ccco2)n1)c1ccco1,-39%,?,0.089µM*,0.79µM*,14%
Cc1ccccc1-c1cc(C(=O)Nc2nc3c(s2)CCCC3)c2ccccc2n1,15%,-2%,10µM*,-18%,-2%
COc1cccc(CNC(=O)CN2C(=O)CSc3ccc(S(=O)(=O)N4CCCCC4)cc32)c1,-1%,-21%,3%,-12%,-4%
COc1cc(NC2CCCCC2O)c2nc(-c3ccc(Cl)cc3)ccc2c1 (centres undefined),13µM*,13µM*,-4%,-8%,-16%
Cc1ccccc1-c1nc2c3ccccc3nc(=S)n2[nH]1,7.3µM*,15%,0.28µM*,1µM*,18%
CC1CN(C(=S)Nc2ccc(Br)cc2)CC(C)O1 (centres undefined),?,-2%,?,?,-12%
Cc1ccc(NC(=O)c2ccc([N+](=O)[O-])s2)cc1S(=O)(=O)N1CCOCC1,1%,?,nt,nt,6.5µM*
c1ccc(-c2nc(-c3ccncc3)no2)cc1,0%,-1%,17%,-17%,nt
SMILES,MCF10A rereplic,SW480 rerep,RORgamma inh,Gal4-VP16 FLuc,ELG1 repair inh
CCCC(=O)OCCNc1cc(SCc2ccco2)c2nonc2c1[N+](=O)[O-],?,?,?,?,-1%
CC(C)CN(CC(C)C)C1=N/C(=C\c2ccco2)C(=O)N1c1ccccc1,15µM*,?,7%,-14%,?
COc1ccc(C(=O)Nc2ccccc2C(=O)N2CCCCC2C)cc1 (centres undefined),10%,-1%,-31%,0%,5%
COc1ccc(/C(O)=C2/C(=O)C(=O)N(CCN3CCNCC3)C2c2cccc([N+](=O)[O-])c2)cc1 (centres undefined),?,-3%,-9%,-3%,2%
COc1ccc(-c2cc(-c3ccccc3)nc(Cl)n2)cc1OC,23µM*,?,23%,-21%,18µM*
O=C(Nc1cccc(NC(=O)c2ccccc2Cl)c1)c1ccc([N+](=O)[O-])o1,3.7µM*,?,?,?,23µM*
CC(C)(C)c1ccc(C(=O)N/N=C/c2ccccn2)cc1,?,6%,1.4µM*,4.5µM*,?
CC(=O)NC1=NN(C(C)=O)C(C)(c2ccco2)S1 (centres undefined),?,?,15%,-11%,26%
Cc1cc(-c2nnc3n2N=C(c2ccc(-c4ccccc4)cc2)CS3)n[nH]1,?,3%,21%,?,?
COc1ccc(O)c(/C=N/NC(=O)c2ccc(N3CCCC3=O)cc2)c1,11%,2.3µM*,2.2µM*,?,8%
Cc1nc(-c2cccc(NC(=O)c3cccc(S(=O)(=O)N4CCCC4)c3)c2)cs1,5%,-23%,nt,nt,18µM*
CCOc1ccc(NC(=S)NC(=O)/C=C/c2ccc(C)cc2)c([N+](=O)[O-])c1,?,12%,37%,-17%,6%
O=C(CN1CCOCC1)NCc1ccccc1Cl,-13%,-14%,-1%,1%,18%
Cc1cccc(N(CC(=O)N/N=C/c2ccccc2C(=O)O)S(C)(=O)=O)c1C,2%,-11%,-13%,-5%,2%
COC(=O)[C@]1(Cc2ccccc2)N[C@H](CN(C)C(=O)Nc2ccc(F)cc2)[C@@H]2C(=O)N(Cc3ccccc3)C(=O)[C@@H]21,-3%,?,nt,nt,?
COc1ccccc1C(=O)N/N=C(\C)c1cccnc1,-1%,-133%,nt,nt,nt
CCC(=O)OCC(=O)C1(OC(=O)CC)C(C)CC2C3C(Cl)CC4=CC(=O)C=C[C@@]4(C)C3C(O)C[C@@]21C (some centres undefined),nt,nt,13µM*,-27%,nt
CC[C@@]1(c2ccccc2)C(=O)N(C(=O)OC)N1C(=O)OC,?,4%,-36%,?,-26%
COc1cccc2c1OCC(CN1CCN(Cc3ccccc3)C(CCO)C1)=C2 (centres undefined),-1%,23%,-2%,6%,-9%
Cc1nc(C(=O)NNC(=O)c2c(-c3c(Cl)cccc3Cl)noc2C)cs1,11%,25%,2.8µM*,8.9µM*,1%
Brc1ccc(-n2cc(-c3ccccc3)c3c(NN4CCOCC4)ncnc32)cc1,?,-1%,6.3µM*,?,-2%
CN1c2ccccc2C(C)(C)C12C=Cc1cc(O)ccc1O2 (centres undefined),-10%,22%,-23%,?,3%
Cc1noc(C)c1COC(=O)c1cccc(S(=O)(=O)N2CCCCCC2)c1,?,4%,0%[10 µM],?,5.8µM*
O=C(c1cc([N+](=O)[O-])ccc1N1CCCCC1)N1CCc2ccccc21,3.7µM*,6.5µM*,-12%,-17%,?
Cc1ccc(S(=O)(=O)N2CCCCC2CCNC(=O)C(=O)NCc2ccccc2)cc1 (centres undefined),?,6.5µM*,nt,nt,-28%
